Molecules are shown by their SMILES. Hit rate of the full screen: of about 69,000 compounds, about 8,600 (12%) showed an effect of 50% or more. Many of the other results were omitted from the sample, so strong results are more common in it than they were.

This experiment has as its system Plasmodium berghei. Nature of the experiment: Screen against P. berghei liver stage (PbLuc), transformed with Luciferase, at 10uM. The format is functional, HepG2. The note with it: tested at 10 uM.
With `O=C(CC1CC1)N1CC[C@H]2OCC[C@@]2(COc2ncccc2F)C1`, the INHIBITION is -31.3%.

Take `CN(C)[C@@H]1CCN(c2ncccn2)[C@H]1Cc1cccnc1`: the INHIBITION was -31.4%.

With `CCCc1nnc(N2CC[C@@](O)(C3CCOCC3)[C@H](C)C2)s1`, the INHIBITION worked out at 60.3%.

With `Cc1ccc(S(=O)(=O)NC(=O)CCOCC(C)C)s1`, the INHIBITION worked out at 55.9%.

With `CC(=O)N1CCCC(c2ncncc2-c2ccncc2)C1` (stereo not given), the INHIBITION is 26.8%.

Consider `O=C(NC1CCN(c2ccccc2OC(F)F)C1)c1cccnc1` (stereo not given), for which the INHIBITION was 27.5%.

In the case of `CC(=O)N1CCC[C@H]1C(=O)NCCCN(C(C)C)S(C)(=O)=O`, the INHIBITION is 25.4%.

Turning to `CCC(C)(C)NC(=O)CSCc1ccc(S(=O)(=O)N(C)C)o1`, the INHIBITION is listed as 3.73%.

`Cc1oc(C)c(C(=O)NCc2cccc(C(N)=O)c2)c1C`: the INHIBITION is recorded as -39.7%.

On to `CNC(=O)[C@H]1C[C@H]2OCC[C@H]2N(CC2CCOCC2)C1`, for which the INHIBITION came to 10.5%.

For `c1csc(-c2noc(C3CCCNC3)n2)c1` (stereo not given), the INHIBITION is reported as 41.5%.

As for `COc1ccc(C(=O)C2CCCN(Cc3cnn(C)c3C)C2)c(OC)c1` (stereo not given), the INHIBITION was 14.3%.

Regarding `COCc1nc(C(=O)N2CCCC(n3nc(C)cc3C)C2)cs1` (stereo not given), the INHIBITION is 25.1%.

As to `Cc1ccc(C(=O)N2CCc3ncc(Cn4cccn4)n3CC2)cn1`, the INHIBITION stood at 30.3%.

In the case of `Cc1cc(N2CCCC(c3nncn3C3CC3)C2)ncn1` (stereo not given), the INHIBITION came to 53.5%.

Regarding `Cc1cnc(N2CCOC3(CCCN(CC(=O)N(C)C)C3)C2)nc1` (stereo not given), the INHIBITION stood at -29.8%.

In the case of `Cc1nc(C)n(CC2CCCN(CCc3ccccn3)C2)n1` (stereo not given), the INHIBITION is given as 53.8%.

For `Cn1nccc1CN1CCOC(c2cccc(Nc3ccccn3)n2)C1` (stereo not given), the INHIBITION worked out at 78.6%.

With `Cc1cnn(CC2CN(Cc3nnc(C(C)C)o3)CCO2)c1` (stereo not given), the INHIBITION is 30.6%.

In the case of `O=C(c1cccc(-n2cccn2)c1)N1CCCOC(Cn2cccn2)C1` (stereo not given), the INHIBITION is recorded as 0.891%.

In the case of `Cc1nccnc1CCC1COCCN1C(=O)CCc1c(C)noc1C` (stereo not given), the INHIBITION is recorded as 9.05%.

Consider `CC(C)Nc1nc2c(s1)C(=O)CN(C(=O)NCCc1ccccc1)C2`, for which the INHIBITION was -7.79%.

Regarding `O=C1CCCN1Cc1nnc2n1CCN(Cc1ccccn1)CC2`, the INHIBITION is on record as -30.7%.

`CC(=O)N1CCn2c(nnc2C2CCCCN2C(C)=O)C1` (stereo not given): the INHIBITION is listed as -55%.

On to `Cc1cc2nc(O)c(O)nc2cc1S(=O)(=O)NC1CC1`, for which the INHIBITION was 60.7%.

For `Cc1nc(CC(=O)NCc2csc(N3CCCC3)n2)cs1`, the INHIBITION turned out to be 70.3%.

In the case of `CCN1CC2(CC1=O)CN(C(=O)c1cccs1)CCN(C(=O)N(C)C)C2` (stereo not given), the INHIBITION is given as 71%.

Consider `CC(C)COC1CCN(C(=O)c2ccc(C(F)(F)F)[nH]c2=O)CC1`, for which the INHIBITION is given as 63.5%.

For `c1nc2c(c(NC3COC4(CCCC4)C3)n1)CCNCC2` (stereo not given), the INHIBITION turned out to be 37.7%.

On to `O=S(=O)(c1ccccc1)N1CCC2(CCCN2Cc2ccccc2Cl)C1` (stereo not given), for which the INHIBITION is recorded as 60.2%.

For the compound `Cc1ccc(N2CCCN(C(=O)CC3C=CCC3)CC2)nn1` (stereo not given), the INHIBITION worked out at -0.113%.

Turning to `O=C(C1CCOC1)N1C[C@H]2CN(Cc3cccnc3)C(=O)[C@H]2C1` (stereo not given in full), the INHIBITION is 17.7%.

Consider `CC(C)N1CCOCC2(CCN(c3cnccn3)CC2)C1`, for which the INHIBITION is 35.8%.

Consider `CC(C)c1cc(NC(=O)CN2CCC(N3CCNC3=O)CC2)on1`, for which the INHIBITION worked out at 17.3%.

Take `O=C(c1ccncc1)N1C[C@@H]2OCCN(CCN3CCCC3)[C@@H]2C1`: the INHIBITION was 32.2%.

As to `CN(C)C(=O)N1C[C@H]2CC[C@@H](C1)N(Cc1nnc(C3CC3)o1)C2`, the INHIBITION is given as 28%.

Turning to `O=C(Nc1ccccc1)[C@H]1C[C@H]2CN(C(=O)Nc3ccccc3)C[C@@H]1O2`, the INHIBITION is given as 7.31%.

For `Cc1noc(C(C)N2CCN(Cc3noc(C4CC4)n3)CC2)n1` (stereo not given), the INHIBITION is recorded as 37.4%.

For the compound `CN(CCc1ccccn1)C(=O)Nc1cccnc1-n1cccn1`, the INHIBITION was -19.2%.

With `Cc1nc(CN2CCO[C@@H]3CC(COc4ccccn4)C[C@H]32)cs1` (stereo not given in full), the INHIBITION is 31.5%.

For the compound `N#Cc1csc(CNCCOc2ncccc2Cl)c1`, the INHIBITION was -23.2%.

Take `NC(=O)C(NC(=O)CCc1ccc(Cl)s1)c1ccccc1` (stereo not given): the INHIBITION is given as -19.7%.

Take `O=c1[nH]c2cn(-c3cccc(Cl)c3)c(=O)n2[nH]1`: the INHIBITION was -14.9%.

With `CCc1nc(CN2CCCN(C(=O)c3cnc(C)cn3)CC2)cs1`, the INHIBITION amounted to 10.733%.

For the compound `Nc1c(Cl)cnn1C1CCN(Cc2ccccc2)C1` (stereo not given), the INHIBITION is on record as 37.7%.

As for `c1ccc2nc(N3CCCC3c3nnc4n3CCCCC4)cnc2c1` (stereo not given), the INHIBITION turned out to be 42.8%.

As for `Cc1nc[nH]c1CN1CCN(C2CCOCC2)CC(C(N)=O)C1` (stereo not given), the INHIBITION is 7.52%.

Turning to `CCOc1ccc(NCc2cnc(N3CCN(C)CC3)nc2)cn1`, the INHIBITION is recorded as -15.7%.

As to `CC(=O)N1CCC2(CC1)CC(C(C)C)=NO2`, the INHIBITION amounted to 25.1%.

With `Cc1cc(-c2cnc(NCc3ccncc3)nc2C(C)C)on1`, the INHIBITION came to 94.1%.

Take `O=C(CCC1CCCC1)N1C[C@@H]2CC[C@H]1CN(Cc1ccncc1)C2`: the INHIBITION is given as 27.6%.

With `Cn1cc(CN(CC2(O)CNCCOC2)C2CCCCC2)cn1` (stereo not given), the INHIBITION is given as 38.5%.

On to `CC(C)NC(=O)N1CCN(CC2CC2)c2ncccc2C1`, for which the INHIBITION was 30.3%.

As for `O=C(NCCCO)c1nnsc1-c1ccccc1`, the INHIBITION was found to be 46.6%.

For `Cc1cc(CN2CC[C@H]3C[C@@H](c4nc(C5CC5)cs4)O[C@@H]3C2)no1`, the INHIBITION was found to be 68.4%.

As for `N#Cc1ccc(OCCN2CCc3cncnc3C2)cc1`, the INHIBITION is listed as 9.54%.

In the case of `O=C(CCCN1CCCCC1)N1CCC(c2nnc[nH]2)CC1`, the INHIBITION came out at -7.53%.

With `COc1ccc(C(=O)N2CCC(Oc3ccc(C)cc3)(C(=O)O)CC2)o1`, the INHIBITION turned out to be 14.3%.

As to `c1cnn(Cc2nnc3n2CCCN(CC2CCOCC2)C3)c1`, the INHIBITION is given as 27.9%.

As for `CN(C)C(=O)N1CCC2(CCCN(c3ncccn3)C2)C1` (stereo not given), the INHIBITION amounted to 11.5%.

Consider `CCN1C[C@H]2CCN(c3ncccn3)CC[C@H]2S1(=O)=O`, for which the INHIBITION worked out at -41.6%.

For `CN(C)C(=O)CN1C[C@H]2CCN(Cc3ccccc3)CC[C@H]2S1(=O)=O`, the INHIBITION is on record as 60.3%.

Take `CN(C)C(=O)N1C[C@H]2CC[C@@H](C1)N(S(=O)(=O)c1cccnc1)C2`: the INHIBITION is given as -62.1%.

Consider `O=C(Nc1ccc(CCN2CCOCC2)cc1)C1CCCC1`, for which the INHIBITION worked out at -7.85%.

Consider `CN1CC2(CCCN(CCOCc3ccccc3)C2)OC1=O` (stereo not given), for which the INHIBITION amounted to 8.08%.

Take `CCC(CNC(=O)c1ccco1)N1CCc2ccccc2C1` (stereo not given): the INHIBITION is reported as 51.4%.

Take `O=C(O)c1nnn(-c2cccc(C(F)(F)F)c2)c1-c1ccncc1`: the INHIBITION is reported as 65.6%.

Take `CCCn1ncc(C(=O)N2CCCC(OCc3ccccn3)C2)c1C` (stereo not given): the INHIBITION is on record as -38.6%.

With `Cc1ccc2nccc(C(=O)N3CCOC(CCN(C)C)C3)c2c1` (stereo not given), the INHIBITION was 43.9%.

As for `Cc1noc(C)c1CN1CC[C@H]2C[C@H](c3nccs3)O[C@@H]2C1`, the INHIBITION turned out to be 40.4%.

The record behind these values is ChEMBL document CHEMBL4513216, “Probing the Open Global Health Chemical Diversity Library for Multistage-Active Starting Points for Next-Generation Antimalarials” (ACS Infect Dis, 2020).
